Shown is part of a subset that was picked to be rich in hits.
HT1080 IDH1KD tx – kills HT-1080 cells with IDH1 knockdown | HT-1080 IDH1 knockdown viability, ATP luminescence, 48 h | Potency, µM (titrated, usually from 46.1 µM), inactives show top-dose activity, negative = toxicity, most hits filed as cytotoxic | 2% of 360,000 active;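 further: potency means the concentration at half of the fitted maximal effect; 0% = DMSO wells and -100% = cell-free medium wells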
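Viability of IDH1-knockdown HT-1080 fibrosarcoma cells was assessed by CellTiter-Glo after 48 h at 37 °C with titrated compound; concentration-effect curves were classified by fit quality and response size.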
IL1B secr inh – inhibitors of inflammasome signaling (IL-1 beta secretion). 4.7% of 360,000 active. activity change, % at 57.5 µM. THP-1 LPS/ATP IL-1B secretion, AlphaLISA, 16 h; stronger effect = lower value; in the data active means activity change below about -50%; inconclusive means mostly about -30% to -49%
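THP-1 cells pretreated 1 hr with compounds (up to 57.5 uM final), then stimulated with LPS (250 ng/mL final) plus ATP (1.25 mM final); secreted IL-1B measured by AlphaLISA after 16 hr, decreased signal indicating inhibition.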
TDP1 cell CPT – growth inhibition of DT40 Tdp1-/-;hTDP1 cells with camptothecin (screen for TDP1 inhibitors). chicken DT40 Tdp1-/-;hTDP1 cells + 20 nM CPT, ATP luminescence, 48 h. Potency, µM (doses to about 46.2 µM), for the others: at the top dose activity change, negative = growth inhibition, most hits filed as inhibitors. 12% of 420,000 active; further: potency means the concentration at half of the fitted maximal effect; nearly all actives have a fitted effect of over 55% in size
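Chicken DT40 Tdp1-/- cells stably complemented with human TDP1 were seeded at 400 cells/well in medium containing 20 nM camptothecin, exposed to pin-transferred compounds, and grown at 37 °C for at least 48 hr. Viability was read as ATP luminescence.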
DT40 TDP1 no CPT – qHTS for Inhibitors of human tyrosyl-DNA phosphodiesterase 1 (TDP1): qHTS in cells in absence of CPT; DT40 Tdp1-/- hTDP1 cells, no CPT, ATP luminescence, 48 h; Potency, µM (titrated, usually from 46.2 µM), inactives show at the highest dose activity change, negative = growth inhibition, actives largely listed as inhibitors; 15% of 420,000 active; AID 686978, 2013; further: potency means the concentration at half of the fitted maximal effect; nearly all actives have a fitted effect of over 55% in size
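Chicken DT40 Tdp1-/- cells complemented with human TDP1, screened without camptothecin (DMSO vehicle only), 400 cells/well. Compounds pin-transferred, cells incubated at 37 °C for at least 48 hr. Growth read as ATP-dependent luminescence (CellTiter-Glo, 30 min at RT).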
HT1080NT lethal – kills 2HG-producing HT-1080-NT fibrosarcoma cells | HT-1080-NT fibrosarcoma viability, CellTiter-Glo ATP luminescence, 48 h | Potency, µM (doses to about 46.1 µM), inactives show at the top dose activity, negative = less viability, hits mostly cytotoxic | 1.6% of 360,000 active;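 further: NT is the 2HG producing partner of a matched IDH1 knockdown line; potency means the concentration at half of the fitted maximal effect; 0% = DMSO-treated cells and -100% = media-only wells without cells; nearly all actives have a fitted effect of over 55% in size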
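Viability of the 2HG-overproducing fibrosarcoma line after 48 hours of compound exposure at 37 degrees C was determined by luminescence with CellTiter-Glo, and concentration-effect curves were then fitted and categorized.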
ALOX12 inh – ALOX12 (human) lipoxygenase inhibition | P18054 | purified 12hLO, xylenol orange hydroperoxide absorbance | Potency, µM (highest dose often 108 µM), without a hit: top-dose activity change, negative = inhibition, most hits filed as inhibitors | 1.1% of 580,000 active | AID 1671190; further: potency means the concentration at half of the fitted maximal effect
Target sequence (P18054 whole entry, looked up): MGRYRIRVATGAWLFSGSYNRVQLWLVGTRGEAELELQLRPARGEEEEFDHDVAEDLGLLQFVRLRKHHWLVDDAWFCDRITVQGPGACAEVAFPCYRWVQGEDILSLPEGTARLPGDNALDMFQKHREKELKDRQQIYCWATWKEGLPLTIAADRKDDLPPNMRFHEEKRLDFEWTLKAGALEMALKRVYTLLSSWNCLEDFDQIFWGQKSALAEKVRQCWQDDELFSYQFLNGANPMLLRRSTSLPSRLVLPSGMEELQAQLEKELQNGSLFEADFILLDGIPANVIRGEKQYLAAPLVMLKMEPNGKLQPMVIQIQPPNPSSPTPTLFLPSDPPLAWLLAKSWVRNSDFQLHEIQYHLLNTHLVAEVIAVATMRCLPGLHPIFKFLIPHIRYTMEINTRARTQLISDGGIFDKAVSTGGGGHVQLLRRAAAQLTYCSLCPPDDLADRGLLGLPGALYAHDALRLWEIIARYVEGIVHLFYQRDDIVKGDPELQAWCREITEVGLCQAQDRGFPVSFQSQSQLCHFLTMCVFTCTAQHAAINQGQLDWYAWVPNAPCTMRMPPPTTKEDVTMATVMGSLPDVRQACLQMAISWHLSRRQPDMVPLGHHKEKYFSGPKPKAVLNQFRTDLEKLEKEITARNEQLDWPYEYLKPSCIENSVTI
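Purified human 12hLO (150 nM final) in 25 mM Hepes, 0.01% Triton X-100, pH 7.0 was preincubated 15 min at room temperature with compound. Then 40 uM arachidonic acid was added, 30 min. Hydroperoxide was read by Fe-XO absorbance ratio 573/405 nm.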
Numbers without * were called inactive; i = inactive; u = inconclusive; x = no result given; [ ] = dose if it differs, or a comment. Unless noted, the call rests on the fitted dose curve; in most records, active means well fitted curve in the direction sought with a large enough effect; inconclusive means small, poorly fitted or top-dose-only effect, or another doubt; inactive means no such curve, though single readings can be large; an effect the other way counts as inactive or inconclusive. Unless noted, on the % scale 0 is the no-effect control and ±100 the full control effect.

SMILES | HT1080 IDH1KD tx | IL1B secr inh | TDP1 cell CPT | DT40 TDP1 no CPT | HT1080NT lethal | ALOX12 inh
OCCC1CN(Cc2cccc3nonc23)CCN1Cc1ccsc1 (configuration not stated) | 0.8% | 10.8 | -10.5% | -15.3% | 0.3% | 0.0%
Cc1cc(-c2ccc(S(=O)(=O)Nc3ccccc3C)cc2)on1 | x | x | 5.17µM* | 4.61µM* | x | u
C=CCN1C(=O)C(Cc2ccc(F)cc2)S/C1=N/N=C/c1cccs1 (configuration not stated) | -2.0%[9.24 µM] | -14.5 | -35.0% | 29.1µM* | 1.8% | 18.8%
Cc1cc(Cl)ccc1OCC(=O)Nc1ccccc1OC(F)F | x | x | x | x | x | -3.9%
OC[C@@H]1[C@@H](c2ccccc2)C(c2cccc(Cl)c2)=NN1c1ccccc1 | u | u | 20.6µM* | 20.6µM* | 11.6µM* | u
COc1ccc(CCC(=O)N2CCN(c3cccc(C)c3C)CC2)cc1 | -6.1% | -10.7 | u | u | -1.9% | -11.3%
O=C(C[C@H]1C/C=C\CC[C@H](Cc2ccc(F)cc2)C(=O)OC[C@H]2CCCN2C1=O)N[C@H](CO)Cc1ccccc1 | 8.2% | -3.1 | 23.1µM* | 20.6µM* | 1.8% | -3.4%
O=c1c(Cl)nc2cc(Cl)ccc2n1CCNc1ncc(C(F)(F)F)cc1Cl | 3.3% | 26.9 | 0.517µM* | 0.581µM* | 0.9% | x
O=C(Nc1ccc(OC(F)(F)F)cc1)C(NS(=O)(=O)c1cccc2nsnc12)c1ccccc1 (configuration not stated) | x | x | 16.4µM* | u | x | -28.0%
CCC(C)(C)n1nnnc1CN(Cc1cc2cc(OC)ccc2[nH]c1=O)C1CCCC1 | -25.4% | -53.3* | u | u | -19.3% | 0.4%
CCOCCCn1c(=N)c(C(=O)NCc2ccccc2)cc2c(=O)n3ccccc3nc21 | x | x | -19.1% | u | x | 0.0%
COc1cc(/C=N/n2c(C)n[nH]c2=S)ccc1OCc1ccc(F)cc1 | 2.2% | 7.0 | u | 18.4µM* | -1.6% | u
C/C(=N/Nc1nc(C)cc(-c2ccccc2)n1)c1ccco1 | u | -10.6 | 20.6µM* | u | -6.2% | -7.4%
CNc1nc(-c2c(C)n(C)c3ccc(OC)cc23)cs1 | -0.8% | 24.6 | 0.5% | -10.9% | -0.8% | 0.0%
Cc1ccc(C(=O)COC(=O)/C=C/c2ccccc2)cc1 | x | x | x | x | x | 34.2%
CCOc1ccc2c(c1)c(C(C)=O)c(C)n2CCc1ccccc1 | x | x | x | x | x | 8.3%
N#Cc1ccc(/C=N/Nc2cccc(Cl)c2)cc1 | x | x | x | x | x | 2.51µM*
Cc1nc(NC(=O)N2CCC[C@@H]2C(N)=O)sc1-c1ccnc(C(C)(C)C(F)(F)F)c1 | x | x | x | x | x | 2.4%[57.4 µM]
Cc1cc(Nc2cc(F)ccc2C)nc(-n2nc(C)cc2C)n1 | x | x | 5.17µM* | 5.17µM* | x | -19.5%
O=C(COc1ccc(Cl)cc1)NCC(c1ccco1)S(=O)(=O)c1ccc(F)cc1 (configuration not stated) | x | x | u | u | x | 3.7%
CCOc1ccccc1NC(=O)C(NS(=O)(=O)c1cccc2nsnc12)c1ccccc1 (configuration not stated) | x | x | -2.9% | u | x | -12.4%
C/C(=N\NC(=O)CCC(=O)N/N=C(\C)c1ccc(C)o1)c1ccc(C)o1 | 5.9% | 12.5 | -2.9% | -15.5% | 8.2% | i

From PubChem
